This is an account of results in PubChem BioAssay (NCATS).

Results filed as inconclusive are left out. Where a call stands in place of a potency, no number is given. Active and inactive are the calls of the source. Calls come from the whole dose curve; as a rule, active = well fitted curve in the direction sought with a large enough effect; inconclusive = small, poorly fitted or top-dose-only effect, or another doubt; inactive = no such curve, though single readings can be large; an effect the other way counts as inactive or inconclusive.
Potency is the fitted concentration of half-maximal effect.

One assay can be described thus: BET inhibitor-based combinations targeting novel dependencies in MECOM-rearranged (r) AML: UCSD-AML1 cell line (AID 2202235). Note: nearly all actives have a fitted effect of over 40% in size. Particulars: UCSD-AML1 AML cells viability, CellTiter-Glo, 48 h; series mostly up to 46 µM. The method, boiled down: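 Cells at 500/well were exposed for 48 hr to MIPE v5.0 drugs as 11-point dose curves. Viability was read by CellTiter-Glo luminescence and normalized to DMSO and empty-well controls. Activity was expressed as AUC and per-cell-line Z-AUC.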
As for `CCCOc1ccc(C(=O)OCCN(CC)CC)cc1N`, the Potency result is “inactive”.

`Oc1c(Cl)cc(Cl)c2cccnc12`: the Potency is 5.25 µM (active).

As for `NC(N)=NC(N)=NCCc1ccccc1`, the Potency result is “inactive”.

With `Cc1ccc(NC(=O)c2ccc(CN3CCN(C)CC3)cc2)cc1Nc1nc(-c2cccnc2)cs1`, the Potency entry is “inactive”.

With `CC(=O)O[C@H]1C[C@@H]2CC[C@@H]3[C@H](CC[C@@]4(C)[C@H]3C[C@H]([N+]3(C)CCCCC3)[C@@H]4OC(C)=O)[C@@]2(C)C[C@@H]1N1CCCCC1`, the Potency entry is “inactive”.

With `O=c1ccn([C@@H]2O[C@H](CO)[C@H](O)[C@@H]2F)c(=O)[nH]1`, the Potency result was “inactive”.

Turning to `CC1(C)CCC2=C(O1)c1ccccc1C(=O)C2=O`, the Potency is 9.34 µM (active).

For `CC(C)(Sc1cc(C(C)(C)C)c(O)c(C(C)(C)C)c1)Sc1cc(C(C)(C)C)c(O)c(C(C)(C)C)c1`, the Potency entry is “inactive”.

For `Cn1c(Nc2ccc(C(F)(F)F)cc2)nc2cc(Oc3ccnc(-c4ncc(C(F)(F)F)[nH]4)c3)ccc21`, the Potency was 0.833 µM (active).

Turning to `CN(C)CCc1c[nH]c2ccc(CS(=O)(=O)N3CCCC3)cc12`, the Potency result is “inactive”.

Regarding `Cc1coc2c1C(=O)C(=O)c1c-2ccc2c1CCCC2(C)C`, the Potency entry was “inactive”.

On to `CC(Cc1ccc(O)c(O)c1)(NN)C(=O)O` (stereo not drawn), for which the Potency entry is “inactive”.

In the case of `Clc1ccc(C(Cn2ccnc2)OCc2ccc(Sc3ccccc3)cc2)c(Cl)c1` (stereo not drawn), the Potency is 20.9 µM (active).

As for `O=C(/C=C\n1cnc(-c2cc(C(F)(F)F)cc(C(F)(F)F)c2)n1)NNc1cnccn1`, the Potency is 0.372 µM (active).

For `Nc1nc(Cl)nc2c1ncn2[C@H]1C[C@H](O)[C@@H](CO)O1`, the Potency was 0.0295 µM (active).

Regarding `CCOC(=O)c1c(C)n(C)c2ccc(O)cc12`, the Potency entry is “inactive”.

Take `N[C@@H](CC(=O)N1CCn2c(nnc2C(F)(F)F)C1)Cc1cc(F)c(F)cc1F`: the Potency entry is “inactive”.

As for `COC(c1ccccc1)(c1ccccc1)[C@H](Oc1nc(C)cc(C)n1)C(=O)O`, the Potency entry is “inactive”.

In the case of `c1ccc2c(-c3cnn4cc(-c5ccc(N6CCNCC6)cc5)cnc34)ccnc2c1`, the Potency is 2.95 µM (active).

`CCCCC(CC)COC(=O)C(C#N)=C(c1ccccc1)c1ccccc1` (stereo not drawn): the Potency entry is “inactive”.

Another assay can be described thus: BET inhibitor-based combinations targeting novel dependencies in MECOM-rearranged (r) AML: AML-191 cell line (AID 2202236; note: nearly all actives have a fitted effect of over 35% in size). Particulars: AML-191 viability, CellTiter-Glo luminescence, 48 h; series mostly up to 46 µM. The method, boiled down: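 AML cell lines seeded at 500 cells/well, treated with 11-point dose curves for 48 h. Viability by CellTiter-Glo luminescence, normalised to DMSO and empty wells; activity expressed as AUC and per-cell-line Z-transformed AUC.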
On the technique in general: ATP-based viability assays read luminescence as a measure of living cells.
`CCCOc1ccc(C(=O)OCCN(CC)CC)cc1N`: the Potency entry is “inactive”.

On to `Oc1c(Cl)cc(Cl)c2cccnc12`, for which the Potency is 8.33 µM (active).

Regarding `COc1cccc2c1CCCC2CCCN1CCN(C2CCCCC2)CC1` (stereo not drawn), the Potency was 5.9 µM (active).

For `NC(N)=NC(N)=NCCc1ccccc1`, the Potency result is “inactive”.

For `CC(=O)O[C@H]1C[C@@H]2CC[C@@H]3[C@H](CC[C@@]4(C)[C@H]3C[C@H]([N+]3(C)CCCCC3)[C@@H]4OC(C)=O)[C@@]2(C)C[C@@H]1N1CCCCC1`, the Potency entry is “inactive”.

Turning to `C[C@@H](CN1CC(=O)NC(=O)C1)N1CC(=O)NC(=O)C1`, the Potency is 13.2 µM (active).

Turning to `O=c1ccn([C@@H]2O[C@H](CO)[C@H](O)[C@@H]2F)c(=O)[nH]1`, the Potency entry was “inactive”.

Take `OC[C@@H](O)[C@@H](O)[C@H](O)[C@@H](O)CO`: the Potency entry is “inactive”.

For `CC1(C)CCC2=C(O1)c1ccccc1C(=O)C2=O`, the Potency was 7.42 µM (active).

Take `Cn1c(Nc2ccc(C(F)(F)F)cc2)nc2cc(Oc3ccnc(-c4ncc(C(F)(F)F)[nH]4)c3)ccc21`: the Potency was 0.833 µM (active).

For `CC(Cc1ccc(O)c(O)c1)(NN)C(=O)O` (stereo not drawn), the Potency result is “inactive”.

Take `O=C(/C=C\n1cnc(-c2cc(C(F)(F)F)cc(C(F)(F)F)c2)n1)NNc1cnccn1`: the Potency was 0.468 µM (active).

Consider `CCOC(=O)c1c(C)n(C)c2ccc(O)cc12`, for which the Potency result was “inactive”.

Turning to `N[C@@H](CC(=O)N1CCn2c(nnc2C(F)(F)F)C1)Cc1cc(F)c(F)cc1F`, the Potency result was “inactive”.

`c1ccc2c(-c3cnn4cc(-c5ccc(N6CCNCC6)cc5)cnc34)ccnc2c1`: the Potency was 2.63 µM (active).

With `CCn1cc(C(=O)O)c(=O)c2cc(F)c(N3CCN(C)CC3)cc21`, the Potency result was “inactive”.

Turning to `CCCCC(CC)COC(=O)C(C#N)=C(c1ccccc1)c1ccccc1` (stereo not drawn), the Potency result was “inactive”.

For the compound `COc1cc(C(=O)NC2CCN(C)CC2)ccc1Nc1ncc2c(n1)N(C1CCCC1)CCC(=O)N2C(C)C`, the Potency is 18.6 µM (active).
